From PubChem BioAssay (Tox21)
Records with an inconclusive call do not appear. Activity calls are given as the source filed them. Unless noted, the call rests on the fitted dose curve.

How the values were obtained:
[1] = qHTS assay to identify small molecule agonists of the peroxisome proliferator-activated receptor delta (PPARd) signaling pathway - cell viability counter screen (AID 743211; active means well fitted curve in the direction sought with a large enough effect in the repeat runs; an effect the other way counts as inactive or inconclusive; further: nearly all actives have a fitted effect of over 55% in size; further: potency means the concentration at half of the fitted maximal effect)
Procedure, shortened: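 Read-out: CellTiter-Glo luminescence, 30 min RT, measured in the same wells as the beta-lactamase reporter. Cells: GeneBLAzer PPAR delta UAS-bla HEK293H, 3000 cells/well, compound exposure 17 h at 37C.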

[2] = target: Peroxisome proliferator-activated receptor delta (Homo sapiens) (UniProt Q03181); assay: qHTS assay to identify small molecule agonists of the peroxisome proliferator-activated receptor delta (PPARd) signaling pathway (AID 743212)
Procedure, shortened: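 Cells expressing a UAS-driven beta-lactamase reporter (PPARd-bla HEK293H) were given test compounds after a 5 h settle and kept at 37 C. Reporter activity was then measured as FRET fluorescence using LiveBLAzer B/G substrate.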

[3] = qHTS assay to identify small molecule antagonists of the peroxisome proliferator-activated receptor delta (PPARd) signaling pathway - cell viability counter screen (AID 743213; active means well fitted curve in the direction sought with a large enough effect in the repeat runs; an effect the other way counts as inactive or inconclusive; further: nearly all actives have a fitted effect of over 50% in size; further: potency means the concentration at half of the fitted maximal effect)
Procedure, shortened: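 HEK293H cells with the PPARd UAS-bla reporter, co-treated 17 h at 37 C with compounds and L165041 (300 nM final), were lysed with CellTiter-Glo. Luminescence indicated viable cell content.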

[4] = target: Peroxisome proliferator-activated receptor delta (Homo sapiens) (UniProt Q03181); assay: qHTS assay to identify small molecule antagonists of the peroxisome proliferator-activated receptor delta (PPARd) signaling pathway (AID 743215; active means well fitted inhibition curve with a large enough effect in the signal ratio in the repeat runs, not every such curve was filed as active; the % refers to the signal ratio;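 further: cells stimulated with agonist L165041 at 300 nM final during compound exposure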; further: potency means the concentration at half of the fitted maximal effect)
Procedure, shortened: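 Screen format: qHTS, antagonist mode. HEK293H PPARd-bla cells received compound and 300 nM L165041 (final), 17 h, 37 C. Beta-lactamase detected via FRET substrate fluorescence, 2 h, room temperature.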

[5] = target: Bile acid receptor (Homo sapiens) (UniProt Q96RI1); assay: qHTS assay to identify small molecule antagonists of the farnesoid-X-receptor (FXR) signaling pathway (AID 743217; active means well fitted inhibition curve with a large enough effect in the signal ratio in the repeat runs, not every such curve was filed as active; the % refers to the signal ratio)
Procedure, shortened: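 Quantitative HTS, beta-lactamase reporter format: FXR-UAS-bla HEK 293T cells co-treated 16 h at 37 °C with compounds and 50 uM final chenodeoxycholic acid, then read by B/G FRET fluorescence.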

[6] = qHTS assay to identify small molecule agonists of the farnesoid-X-receptor (FXR) signaling pathway - cell viability counter screen (AID 743218; active means well fitted curve in the direction sought with a large enough effect in the repeat runs; an effect the other way counts as inactive or inconclusive; further: nearly all actives have a fitted effect of over 45% in size; further: potency means the concentration at half of the fitted maximal effect)
Procedure, shortened: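 Same-well cytotoxicity check on FXR-UAS-bla HEK 293T cells: 5 h attachment, 16 h compound at 37 C, CellTiter-Glo luminescence read at room temperature after 30 min.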

[7] = target: Bile acid receptor (Homo sapiens) (UniProt Q96RI1); assay: qHTS assay to identify small molecule agonists of the farnesoid-X-receptor (FXR) signaling pathway (AID 743220; active means well fitted activation curve with a large enough effect in the signal ratio in the repeat runs, not every such curve was filed as active; the % refers to the signal ratio)
Procedure, shortened: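 FXR-UAS-bla HEK 293T cells carrying a UAS-driven beta-lactamase reporter were plated for 5 h at 37C/5% CO2, then exposed to DMSO-dissolved Tox21 10K compounds for 16 h at 37C. A LiveBLAzer B/G FRET substrate was loaded for 2 h at room temperature before fluorescence reading.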

[8] = qHTS assay to identify small molecule antagonists of the farnesoid-X-receptor (FXR) signaling pathway - cell viability counter screen (AID 743221; active means well fitted cell-killing curve with a large enough effect in the repeat runs, not every such curve was filed as active; further: nearly all actives have a fitted effect of over 50% in size; further: potency means the concentration at half of the fitted maximal effect)
Procedure, shortened: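 HEK 293T FXR-bla cells, 5 h pre-incubation; compound + CDCA 50 uM final, 16 h, 37 C; beta-lactamase FRET read first, then CellTiter-Glo luminescence, 30 min RT.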

[9] = target: Vitamin D3 receptor (Homo sapiens) (UniProt P11473); assay: qHTS assay to identify small molecule agonists of the vitamin D receptor (VDR) signaling pathway (AID 743222)
Procedure, shortened: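 Using LiveBLAzer B/G FRET detection, agonism was scored in VDR-bla cells exposed overnight (16 h, 37C) to DMSO-dissolved compounds; substrate incubation was 2 h at room temperature.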

[10] = qHTS assay to identify small molecule agonists of the vitamin D receptor (VDR) signaling pathway - cell viability counter screen (AID 743224; active means well fitted curve in the direction sought with a large enough effect in the repeat runs; an effect the other way counts as inactive or inconclusive; further: nearly all actives have a fitted effect of over 50% in size; further: potency means the concentration at half of the fitted maximal effect)
Procedure, shortened: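 Counter screen for cytotoxicity: VDR-bla cells at 2,000 cells/well, 16 h compound exposure, then CellTiter-Glo luminescence after the beta-lactamase measurement.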

[11] = qHTS assay to identify small molecule antagonists of the vitamin D receptor (VDR) signaling pathway - cell viability counter screen (AID 743225; active means well fitted curve in the direction sought with a large enough effect in the repeat runs; an effect the other way counts as inactive or inconclusive; further: nearly all actives have a fitted effect of over 50% in size)
Procedure, shortened: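 Viability counter screen run in the same wells as the beta-lactamase reporter assay: HEK 293T VDR-UAS-bla cells, 16 h compound exposure at 37C with 3 nM (final) 1-alpha,25-dihydroxyvitamin D3. CellTiter-Glo luminescence, 30 min, room temperature.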

[12] = qHTS assay to identify small molecule agonists of the NFkB signaling pathway - cell viability counter screen (AID 1159515); further: nearly all actives have a fitted effect of over 55% in size; further: potency means the concentration at half of the fitted maximal effect
Procedure, shortened: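 Counter screen run alongside the NFkB-bla agonist assay: ME-180 reporter cells exposed to compounds for 5 hr, then lysed with CellTiter-Glo in the same wells. Luminescence, read after 30 min, reflects viable cells.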

[13] = qHTS assay to identify small molecule agonists of the endoplasmic reticulum stress response signaling pathway (AID 1159516; active means well fitted activation curve with a large enough effect in the signal ratio in the repeat runs, not every such curve was filed as active; the % refers to the signal ratio)
Procedure, shortened: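 For this screen, HeLa cells stably carrying beta-lactamase under the ER stress response element received test compounds, positive controls or DMSO for 5 hr at 37 C; B/G FRET substrate was then added and dual-wavelength emission recorded.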

[14] = qHTS assay to identify small molecule agonists of the endoplasmic reticulum stress response signaling pathway - cell viability counter screen (AID 1159517); further: nearly all actives have a fitted effect of over 50% in size; further: potency means the concentration at half of the fitted maximal effect
Procedure, shortened: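 Cpd-treated ESRE-bla HeLa (5 hr, 37 C) → LiveBLAzer 2 hr RT → CellTiter-Glo 30 min RT → luminescence.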

[15] = qHTS assay to identify small molecule antagonists of the retinoid-related orphan receptor gamma (ROR-gamma) signaling pathway - cell viability counter screen (AID 1159520; active means well fitted curve in the direction sought with a large enough effect in the repeat runs; an effect the other way counts as inactive or inconclusive; further: nearly all actives have a fitted effect of over 50% in size; further: potency means the concentration at half of the fitted maximal effect)
Procedure, shortened: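 Tet-on ROR gamma CHO cells (1,000/well) were plated 4 hr, given compounds in DMSO for 2 hr at 37 C, then induced with 1 uM final doxycycline for 16 hr. Viability was read as ATP by CellTiter-Glo luminescence after 30 min.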

[16] = qHTS assay to identify small molecule agonists of the AP-1 signaling pathway - cell viability counter screen (AID 1159525); further: nearly all actives have a fitted effect of over 55% in size
Procedure, shortened: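 Each titration point was normalised to DMSO and tetra n-octyl ammonium bromide controls. The read was Cell Titer Glo luminescence after 30 min at RT, following 5 h compound exposure of ME-180 AP-1-bla cells at 37 °C.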

[17] = qHTS assay to identify small molecule agonists of the AP-1 signaling pathway (AID 1159526)
[18] = target: Vitamin D3 receptor (Homo sapiens) (UniProt P11473); assay: qHTS assay to identify small molecule antagonists of the vitamin D receptor (VDR) signaling pathway (AID 743223; active means well fitted inhibition curve with a large enough effect in the signal ratio in the repeat runs, not every such curve was filed as active; the % refers to the signal ratio)
Procedure, shortened: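 Beta-lactamase reporter read-out: FRET substrate fluorescence after 2 h at room temperature, following 16 h exposure of VDR-bla cells to test compound plus 3 nM (final) 1alpha,25-dihydroxyvitamin D3 agonist at 37C.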

[19] = target: Nuclear receptor ROR-gamma (Homo sapiens) (UniProt P51449); assay: qHTS assay to identify small molecule antagonists of the retinoid-related orphan receptor gamma (ROR-gamma) signaling pathway (AID 1159521; active means well fitted curve in the direction sought with a large enough effect in the repeat runs; an effect the other way counts as inactive or inconclusive; further: nearly all actives have a fitted effect of over 50% in size; further: potency means the concentration at half of the fitted maximal effect)
Procedure, shortened: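 Luminescence readout (ONE-Glo, 30 min RT) after 16 h doxycycline induction; loss of signal scored as antagonism. CHO cells with TET-inducible RORγ and RORE-LUC reporter; compounds added 2 h before 1 uM final doxycycline.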

[20] = target: Retinoic acid receptor RXR-alpha (Homo sapiens) (UniProt P19793); assay: qHTS assay to identify small molecule agonists of the RXR signaling pathway (AID 1159527); further: nearly all actives have a fitted effect of over 35% in size
Procedure, shortened: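 Agonist mode; 9-cis retinoic acid positive control. HEK 293T UAS-bla reporter cells, 2% charcoal-stripped FBS, 16 hr compound exposure at 37 C/5% CO2. LiveBLAzer B/G FRET substrate 2 hr RT; ex 405, em 460/530 nm.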

Measured: Potency

Sequence of Bile acid receptor (Homo sapiens) (Q96RI1 whole entry, looked up): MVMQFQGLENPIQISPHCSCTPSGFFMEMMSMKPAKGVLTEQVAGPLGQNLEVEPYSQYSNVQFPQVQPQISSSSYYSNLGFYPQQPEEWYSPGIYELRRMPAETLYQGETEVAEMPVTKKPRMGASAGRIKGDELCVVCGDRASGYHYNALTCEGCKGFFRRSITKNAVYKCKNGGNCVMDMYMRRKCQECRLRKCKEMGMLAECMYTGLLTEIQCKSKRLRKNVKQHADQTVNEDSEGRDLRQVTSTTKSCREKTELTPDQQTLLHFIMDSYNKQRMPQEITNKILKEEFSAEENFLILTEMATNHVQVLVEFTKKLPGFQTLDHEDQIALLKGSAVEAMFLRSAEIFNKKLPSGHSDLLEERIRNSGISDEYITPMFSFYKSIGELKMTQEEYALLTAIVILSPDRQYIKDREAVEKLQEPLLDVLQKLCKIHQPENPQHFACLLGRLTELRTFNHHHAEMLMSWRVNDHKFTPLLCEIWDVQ
Sequence of Retinoic acid receptor RXR-alpha (Homo sapiens) (P19793 whole entry, looked up): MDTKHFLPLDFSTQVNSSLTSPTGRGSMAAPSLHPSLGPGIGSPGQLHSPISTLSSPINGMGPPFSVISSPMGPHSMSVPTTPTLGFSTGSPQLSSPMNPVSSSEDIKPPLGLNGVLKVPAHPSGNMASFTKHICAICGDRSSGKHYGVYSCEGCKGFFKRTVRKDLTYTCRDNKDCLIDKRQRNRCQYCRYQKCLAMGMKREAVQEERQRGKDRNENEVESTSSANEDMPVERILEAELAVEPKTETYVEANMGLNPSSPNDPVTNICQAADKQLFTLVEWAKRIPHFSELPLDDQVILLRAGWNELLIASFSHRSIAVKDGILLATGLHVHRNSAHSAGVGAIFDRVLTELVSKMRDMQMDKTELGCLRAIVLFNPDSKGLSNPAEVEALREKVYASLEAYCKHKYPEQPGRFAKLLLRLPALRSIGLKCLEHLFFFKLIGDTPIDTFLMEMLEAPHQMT
Sequence of Vitamin D3 receptor (Homo sapiens) (P11473 whole entry, looked up): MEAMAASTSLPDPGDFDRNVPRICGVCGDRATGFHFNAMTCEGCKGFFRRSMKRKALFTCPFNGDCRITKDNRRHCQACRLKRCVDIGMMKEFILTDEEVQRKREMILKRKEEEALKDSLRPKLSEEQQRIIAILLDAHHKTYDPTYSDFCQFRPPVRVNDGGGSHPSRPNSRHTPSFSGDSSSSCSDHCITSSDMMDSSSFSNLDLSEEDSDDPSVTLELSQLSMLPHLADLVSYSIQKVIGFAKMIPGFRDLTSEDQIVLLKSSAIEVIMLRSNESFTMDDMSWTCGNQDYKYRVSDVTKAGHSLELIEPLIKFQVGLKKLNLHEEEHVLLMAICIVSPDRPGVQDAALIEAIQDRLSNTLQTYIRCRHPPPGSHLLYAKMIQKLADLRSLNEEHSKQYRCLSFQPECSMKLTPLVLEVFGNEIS
Sequence of Peroxisome proliferator-activated receptor delta (Homo sapiens) (Q03181 whole entry, looked up): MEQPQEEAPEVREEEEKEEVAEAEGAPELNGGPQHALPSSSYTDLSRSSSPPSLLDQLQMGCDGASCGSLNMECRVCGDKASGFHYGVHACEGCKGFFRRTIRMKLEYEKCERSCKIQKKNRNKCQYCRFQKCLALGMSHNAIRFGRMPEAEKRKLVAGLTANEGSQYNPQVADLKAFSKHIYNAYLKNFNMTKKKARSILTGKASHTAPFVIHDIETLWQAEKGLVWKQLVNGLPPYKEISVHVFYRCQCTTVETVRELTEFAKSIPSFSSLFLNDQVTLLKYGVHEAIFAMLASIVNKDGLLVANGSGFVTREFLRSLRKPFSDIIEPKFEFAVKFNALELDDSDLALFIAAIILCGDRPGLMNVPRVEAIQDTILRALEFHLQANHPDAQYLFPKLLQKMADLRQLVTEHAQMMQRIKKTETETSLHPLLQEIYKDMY

Cc1cc2c3c(c1)C(c1ccccc1)=N[C@@H](NC(=O)c1ccncc1)C(=O)N3CC2
not listed: [18] | [19] | [20]
inactive: all other assays above

CC(C)=CCN1CC[C@@]2(C)c3cc(O)ccc3C[C@@H]1[C@@H]2C
not listed: [5] | [6] | [7] | [19] | [20]
inactive: all other assays above

c1ccc(Nc2ccc(Nc3ccccc3)cc2)cc1
not listed: [1] | [5] | [6] | [10] | [16] | [17] | [19] | [20]
inactive: all other assays above

O=C(NC(=O)c1c(F)cccc1F)Nc1ccc(Oc2ccc(C(F)(F)F)cc2Cl)cc1F
active: [19] 24.3 µM
inactive: [1] | [4] | [5] | [7] | [8] | [11] | [12] | [13] | [14] | [16]

CCCCCCC[CH2][Sn]([Cl])([Cl])[CH2]CCCCCCC
active: [6] 11 µM | [8] 54.9 µM
inactive: [11] | [12] | [13] | [14] | [16]

Clc1ccc(C(Cl)(Cl)Cl)cc1Cl
active: [15] 53.3 µM
not listed: [5] | [6] | [7] | [8] | [14]
inactive: all other assays above

C[C@H]1[C@H](c2ccc(Cl)cc2)SC(=O)N1C(=O)NC1CCCCC1
inactive: [1] | [6] | [8] | [9] | [12] | [13] | [14] | [16] | [17]
active: [19] 48.6 µM

O.O.O.O.O.O.O.O=S(=O)([O-])[O-].[Co+2]
inactive: [3] | [10] | [11] | [12] | [13] | [14] | [16] | [17] | [20]

CO/N=C(\C(=O)OC)c1ccccc1CO/N=C(\C)c1cccc(C(F)(F)F)c1
active: [1] 21.9 µM | [3] 21.9 µM | [4] 4.9 µM
inactive: [2] | [9] | [12] | [13] | [14] | [16] | [17]

CCCN
inactive: [1] | [3] | [8] | [12] | [13] | [14] | [15] | [17]

CCOC(=O)CCN(SN(C)C(=O)Oc1cccc2c1OC(C)(C)C2)C(C)C
active: [19] 30.6 µM
not listed: [2] | [4] | [9] | [15] | [16] | [17] | [18] | [20]
inactive: all other assays above

S=C=Nc1ccccc1
not listed: [2] | [4] | [14] | [18]
inactive: all other assays above

C[C@]12CC[C@H]3[C@@H](CCC4=CC(=O)CC[C@@H]43)[C@@H]1CC[C@@H]2OC(=O)CCc1ccco1
active: [1] 26.6 µM | [3] 29.8 µM | [6] 21.1 µM | [10] 21.1 µM
inactive: [9] | [12] | [13] | [14] | [15]

CN
not listed: [2] | [4] | [5] | [7] | [10] | [14]
inactive: all other assays above

[O]=[Cr][O][Cr]=[O]
not listed: [2] | [4] | [7] | [11] | [14] | [18]
inactive: all other assays above

Oc1cccc(Cl)c1Cl
inactive: [1] | [3] | [4] | [6] | [8] | [10] | [11] | [12] | [13] | [14] | [15]

CCC(C)c1cccc(C(C)CC)c1O (configuration not stated)
inactive: [3] | [4] | [6] | [7] | [8] | [9] | [12] | [13] | [14] | [15] | [20]

CCCCCON=O
not listed: [1] | [2] | [5] | [7] | [10] | [14]
inactive: all other assays above

CO/N=C(/C1=NOCCO1)c1ccccc1Oc1ncnc(Oc2ccccc2Cl)c1F
inactive: [2] | [8] | [12] | [13] | [14] | [16] | [17]

Oc1ccc(Cl)c(Cl)c1
active: [19] 17 µM
not listed: [5] | [7] | [15] | [18]
inactive: all other assays above

CCC[CH2][Sn]([CH2]CCC)([O]C(C)=O)[O]C(C)=O
inactive: [11] | [13]
active: [4] 19.7 µM | [6] 11.1 µM | [8] 17.5 µM | [12] 11.1 µM | [14] 1.97 µM | [15] 0.0978 µM

CCOP(=S)(NC(C)C)Oc1ccccc1C(=O)OC(C)C (configuration not stated)
inactive: [1] | [2] | [3] | [18] | [10] | [11] | [12] | [13] | [14] | [17]
active: [6] 21.9 µM

CSC(=O)c1c(C(F)F)nc(C(F)(F)F)c(C(=O)SC)c1CC(C)C
inactive: [2] | [4] | [6] | [12] | [13] | [14] | [16] | [17]
active: [10] 43.4 µM | [19] 54.2 µM
